Experimental data from PMC5540273 (PLoS ONE, 2017).

Assays:
Details in all cases: concentration: 1 μM, replicates: in singlicate; n = 1
AAK1 = test system: AAK1
ABL1-nonphosphorylated = test system: ABL1-nonphosphorylated
ABL1-phosphorylated = test system: ABL1-phosphorylated
ABL2 = test system: ABL2
ACVR1B = test system: ACVR1B
ACVR1 = test system: ACVR1
ACVR2A = test system: ACVR2A
ACVR2B = test system: ACVR2B
ACVRL1 = test system: ACVRL1
ADCK3 = test system: T1, ADCK3
T1 construct: gene CABC1

ADCK4 = test system: ADCK4
AKT1 = test system: AKT1
AKT2 = test system: AKT2
AKT3 = test system: AKT3
ALK = test system: ALK
AMPK-alpha1 = test system: T2, AMPK-alpha1
T2 construct: gene PRKAA1

AMPK-alpha2 = test system: T3, AMPK-alpha2
T3 construct: gene PRKAA2

ANKK1 = test system: ANKK1
ARK5 = test system: T4, ARK5
T4 construct: gene NUAK1

ASK1 = test system: T5, ASK1
T5 construct: gene MAP3K5
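Note: KINOMEscan kinase panel screen.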

SMILES: CN(C)Cc1ccc(-c2ccc3c(Nc4ccc(Oc5ccccn5)cc4)ccnc3c2)o1 [GW567148]
- %Inh (AAK1): 0%
- %Inh (ABL1-nonphosphorylated): 89%
- %Inh (ABL1-phosphorylated): 32%
- %Inh (ABL2): 18%
- %Inh (ACVR1B): 0%
- %Inh (ACVR1): 0%
- %Inh (ACVR2A): 0%
- %Inh (ACVR2B): 38%
- %Inh (ACVRL1): 0%
- %Inh (ADCK3): 0%
- %Inh (ADCK4): 0%
- %Inh (AKT1): 0%
- %Inh (AKT2): 0%
- %Inh (AKT3): 0%
- %Inh (ALK): 22%
- %Inh (AMPK-alpha1): 8%
- %Inh (AMPK-alpha2): 0%
- %Inh (ANKK1): 0%
- %Inh (ARK5): 18%
- %Inh (ASK1): 0%

SMILES: Cc1ccc(C(=O)Nc2ccc(Nc3ccnc4cc(-c5nccs5)ccc34)cc2O)cc1.Cl [GW494702]
- %Inh (AAK1): 4%
- %Inh (ABL1-nonphosphorylated): 57%
- %Inh (ABL1-phosphorylated): 12%
- %Inh (ABL2): 12%
- %Inh (ACVR1B): 0%
- %Inh (ACVR1): 18%
- %Inh (ACVR2A): 0%
- %Inh (ACVR2B): 19%
- %Inh (ACVRL1): 0%
- %Inh (ADCK3): 1%
- %Inh (ADCK4): 34%
- %Inh (AKT1): 12%
- %Inh (AKT2): 6%
- %Inh (AKT3): 0%
- %Inh (ALK): 0%
- %Inh (AMPK-alpha1): 20%
- %Inh (AMPK-alpha2): 0%
- %Inh (ANKK1): 21%
- %Inh (ARK5): 14%
- %Inh (ASK1): 9%

SMILES: Cc1occc1-c1ncc(OC[C@@H](N)Cc2c[nH]c3ccccc23)cc1-c1ccc2[nH]nc(C)c2c1.O=C(O)C(F)(F)F [GSK682037]
- %Inh (AAK1): 61%
- %Inh (ABL1-nonphosphorylated): 13%
- %Inh (ABL1-phosphorylated): 33%
- %Inh (ABL2): 47%
- %Inh (ACVR1B): 8%
- %Inh (ACVR1): 0%
- %Inh (ACVR2A): 0%
- %Inh (ACVR2B): 0%
- %Inh (ACVRL1): 0%
- %Inh (ADCK3): 25%
- %Inh (ADCK4): 82%
- %Inh (AKT1): 97%
- %Inh (AKT2): 99.8%
- %Inh (AKT3): 87%
- %Inh (ALK): 24%
- %Inh (AMPK-alpha1): 12%
- %Inh (AMPK-alpha2): 0%
- %Inh (ANKK1): 0%
- %Inh (ARK5): 0%
- %Inh (ASK1): 0%

SMILES: c1ccc(-c2cnc3nccnn23)cc1 [AH20685]
- %Inh (AAK1): 0%
- %Inh (ABL1-nonphosphorylated): 0%
- %Inh (ABL1-phosphorylated): 0%
- %Inh (ABL2): 5%
- %Inh (ACVR1B): 0%
- %Inh (ACVR1): 17%
- %Inh (ACVR2A): 0%
- %Inh (ACVR2B): 0%
- %Inh (ACVRL1): 0%
- %Inh (ADCK3): 0%
- %Inh (ADCK4): 17%
- %Inh (AKT1): 0%
- %Inh (AKT2): 0%
- %Inh (AKT3): 0%
- %Inh (ALK): 20%
- %Inh (AMPK-alpha1): 0%
- %Inh (AMPK-alpha2): 0%
- %Inh (ANKK1): 0%
- %Inh (ARK5): 0%
- %Inh (ASK1): 0%

SMILES: COc1ccc(CNC(=O)NC2CCN(c3ccnc(Nc4ccc(F)cc4)n3)CC2)cc1 [GSK1379788]
- %Inh (AAK1): 13%
- %Inh (ABL1-nonphosphorylated): 0%
- %Inh (ABL1-phosphorylated): 0%
- %Inh (ABL2): 0%
- %Inh (ACVR1B): 0%
- %Inh (ACVR1): 0%
- %Inh (ACVR2A): 0%
- %Inh (ACVR2B): 0%
- %Inh (ACVRL1): 0%
- %Inh (ADCK3): 9%
- %Inh (ADCK4): 49%
- %Inh (AKT1): 0%
- %Inh (AKT2): 0%
- %Inh (AKT3): 0%
- %Inh (ALK): 20%
- %Inh (AMPK-alpha1): 0%
- %Inh (AMPK-alpha2): 0%
- %Inh (ANKK1): 0%
- %Inh (ARK5): 5%
- %Inh (ASK1): 0%

SMILES: CCCCc1nn2ncccc2c1-c1ccnc(Nc2ccc(N3CCN(C)CC3)cc2)n1 [GW684941]
- %Inh (AAK1): 21%
- %Inh (ABL1-nonphosphorylated): 95.8%
- %Inh (ABL1-phosphorylated): 98.8%
- %Inh (ABL2): 96.8%
- %Inh (ACVR1B): 67%
- %Inh (ACVR1): 89%
- %Inh (ACVR2A): 16%
- %Inh (ACVR2B): 35%
- %Inh (ACVRL1): 51%
- %Inh (ADCK3): 96.7%
- %Inh (ADCK4): 93.1%
- %Inh (AKT1): 0%
- %Inh (AKT2): 0%
- %Inh (AKT3): 0%
- %Inh (ALK): 72%
- %Inh (AMPK-alpha1): 5%
- %Inh (AMPK-alpha2): 9%
- %Inh (ANKK1): 0%
- %Inh (ARK5): 62%
- %Inh (ASK1): 0%

SMILES: Cn1cc(-c2[nH]c3cc(NC(=O)[C@H](N)C4CCCCC4)cc4c3c2C=NNC4=O)cn1
- %Inh (AAK1): 99.5%
- %Inh (ABL1-nonphosphorylated): 95.7%
- %Inh (ABL1-phosphorylated): 97.5%
- %Inh (ABL2): 30%
- %Inh (ACVR1B): 3%
- %Inh (ACVR1): 58%
- %Inh (ACVR2A): 81%
- %Inh (ACVR2B): 44%
- %Inh (ACVRL1): 0%
- %Inh (ADCK3): 0%
- %Inh (ADCK4): 0%
- %Inh (AKT1): 60%
- %Inh (AKT2): 45%
- %Inh (AKT3): 36%
- %Inh (ALK): 91.3%
- %Inh (AMPK-alpha1): 94.1%
- %Inh (AMPK-alpha2): 81%
- %Inh (ANKK1): 95.7%
- %Inh (ARK5): 92.2%
- %Inh (ASK1): 0%

SMILES: COc1cccc(-c2ccc3c(NC(=O)C4CC4)n[nH]c3n2)c1 [SB-710903]
- %Inh (AAK1): 12%
- %Inh (ABL1-nonphosphorylated): 83%
- %Inh (ABL1-phosphorylated): 76%
- %Inh (ABL2): 24%
- %Inh (ACVR1B): 0%
- %Inh (ACVR1): 18%
- %Inh (ACVR2A): 0%
- %Inh (ACVR2B): 22%
- %Inh (ACVRL1): 0%
- %Inh (ADCK3): 3%
- %Inh (ADCK4): 48%
- %Inh (AKT1): 0%
- %Inh (AKT2): 0%
- %Inh (AKT3): 0%
- %Inh (ALK): 29%
- %Inh (AMPK-alpha1): 0%
- %Inh (AMPK-alpha2): 13%
- %Inh (ANKK1): 0%
- %Inh (ARK5): 0%
- %Inh (ASK1): 12%

SMILES: COc1cc(Nc2nccc(N3CCC(NC(=O)c4cc5ccccc5s4)C3)n2)cc(OC)c1OC (centres unmarked) [GSK1379760]
- %Inh (AAK1): 58%
- %Inh (ABL1-nonphosphorylated): 0%
- %Inh (ABL1-phosphorylated): 0%
- %Inh (ABL2): 7%
- %Inh (ACVR1B): 0%
- %Inh (ACVR1): 28%
- %Inh (ACVR2A): 16%
- %Inh (ACVR2B): 11%
- %Inh (ACVRL1): 0%
- %Inh (ADCK3): 0%
- %Inh (ADCK4): 26%
- %Inh (AKT1): 1%
- %Inh (AKT2): 8%
- %Inh (AKT3): 0%
- %Inh (ALK): 19%
- %Inh (AMPK-alpha1): 45%
- %Inh (AMPK-alpha2): 30%
- %Inh (ANKK1): 12%
- %Inh (ARK5): 17%
- %Inh (ASK1): 20%

SMILES: COCCOCCOc1cc2ncc3c4ccc(C#N)cc4[nH]c3c2cc1OC
- %Inh (AAK1): 92.1%
- %Inh (ABL1-nonphosphorylated): 70%
- %Inh (ABL1-phosphorylated): 53%
- %Inh (ABL2): 2%
- %Inh (ACVR1B): 0%
- %Inh (ACVR1): 0%
- %Inh (ACVR2A): 6%
- %Inh (ACVR2B): 0%
- %Inh (ACVRL1): 0%
- %Inh (ADCK3): 29%
- %Inh (ADCK4): 0%
- %Inh (AKT1): 5%
- %Inh (AKT2): 0%
- %Inh (AKT3): 0%
- %Inh (ALK): 0%
- %Inh (AMPK-alpha1): 30%
- %Inh (AMPK-alpha2): 1%
- %Inh (ANKK1): 63%
- %Inh (ARK5): 12%
- %Inh (ASK1): 6%
